High-throughput results as filed in PubChem.
cytoskel mod – modifiers of cytoskeleton assembly; HUVEC TNFa F-actin phalloidin imaging, high content; inhibition, % at 2 µM; 91,000 tested, 0.18% active; AID 836;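 active = inhibition above the batch mean plus 3 SD and confirmed as a hit by visual image inspection, cut at about 30% in these data, passing the limit was not always enough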
E-sel TNF inh – TNF alpha driven E-selectin expression inhibition; inhibition, % at 2 µM; 120,000 tested, 0.71% active; HUVEC TNFa-induced E-selectin immunofluorescence, high content;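 active = inhibition above the batch mean plus 3 SD, and confirmed as a hit on visual image review, cut at about 43% in these data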;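 also: 0% = TNF-stimulated DMSO wells and 100% = unstimulated control wells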
VCAM1 TNFa inh – reduces TNF alpha induced VCAM1 expression in HUVEC. HUVEC TNFa-induced VCAM-1 immunofluorescence, high-content imaging. inhibition, % at 2 µM. 95,000 tested, 0.48% active;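 active = inhibition above the batch mean plus 3 SD, with images confirmed as a hit by eye, cut at about 37% in these data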;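 also: 0% = TNF-stimulated DMSO wells and 100% = unstimulated control wells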
TNFa cytotox – HUVEC cytotoxicity counter-screen, TNF alpha stimulated; 93,000 tested, 0.17% active; cell count reduction, % at 2 µM; AID 848; HUVEC TNFalpha-stimulated, Hoechst cell count, imaging;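 active = cell count reduction exceeding the screen mean by over 5 SD, scaled to untreated wells per plate, cut at about 78% in these data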;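 also: cells counted after 24 h of TNF alpha exposure following the 1 h pretreatment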
Starred values were filed as active, the others as inactive; x = not tested or not shown. Sampled rows, rich in hits. Any-hit rate of the full collection: about 1.2%.

SMILES | cytoskel mod | E-sel TNF inh | VCAM1 TNFa inh | TNFa cytotox
CC(C)CC(=O)n1sc(NC(=O)c2ccccc2)nc1=O | 50 | 100* | 10 | -29
Cc1ccc(CNC(=O)C2CCN(S(=O)(=O)c3c(C)noc3/C=C/c3ccco3)CC2)cc1 | -14 | 57* | -14 | 42
CN(C(=S)Nc1ccc(F)cc1)C1(c2ccccc2Cl)CCCCC1=O (configuration not stated) | -1 | -10 | -10 | 16
CC(C)(C)NC(=O)C1N(c2cccnc2)C(=O)C2C(C(=O)Nc3ccccc3F)C3(C)C=CC21O3 (configuration not stated) | 72* | -14 | -4 | -10
N/C(Cc1cccs1)=N\OC(=O)COc1ccc(Br)cc1Cl | 37* | 6 | 70* | -42
O=S(=O)(Nc1ccccn1)c1ccc(Cl)c2ccccc12 | x | 82* | x | x
O=C(COc1ccccc1)Nc1cccc(-c2nc3cc4ccccc4cc3[nH]2)c1 | -30 | 0 | -26 | 25
COc1ccc(C2CC(O)(C(C)(C)O)NO2)cc1 (configuration not stated) | x | 47* | -8 | -5
O=C(Nc1cc(=O)[nH]c2ncnn12)c1ccc(Cl)cc1Cl | 17 | 62* | 12 | -9
O=C(CN(C(=O)CNC(=O)c1ccco1)c1ccc(Cl)c(Cl)c1)NC1CCCCC1 | 16 | -12 | -12 | -13
CC1=Nc2ccccc2/C1=C/c1c(N)n2c(S(=O)(=O)CC(C)C)nsc2nc1=O | x | 96* | x | x
O=C(Nc1nccs1)c1cccc(N2C(=O)c3cccc4c([N+](=O)[O-])ccc(c34)C2=O)c1 | -6 | -13 | 62* | -1
Cc1cc(N2CCOCC2)c2c(N)c(C)cc(C)c2n1 | x | -42 | 100* | x
CCC(C)c1ccccc1OCCOCCN1CCCC1 (configuration not stated) | x | -3 | x | x
CC1=C([N+](=O)[O-])C(c2cccc(Br)c2)C2=C(N1)c1ccccc1C2=O (configuration not stated) | -3 | -33 | 93* | 74
COc1ccc(S(=O)(=O)n2ccc(-c3ccc(OCCN(C)c4ccccn4)cc3)n2)cc1 | 66* | 29 | 0 | -16
Cn1nc(-c2ccc(C(=O)Nc3cccc(Cl)c3)cc2)c2ccccc2c1=O | 8 | -92 | -7 | -18
COc1ccccc1-c1cc(C(F)(F)F)nc(S(=O)(=O)CCCC(=O)N2CCCCC2C)n1 (configuration not stated) | 21 | x | 71* | -15
CCNC(=O)Nn1c(-c2ccccc2)nc2ccccc2c1=O | 2 | -6 | -15 | 20
Clc1ccccc1-c1ccc(CN2CCN(c3ccccc3)CC2)o1 | -17 | x | 8 | -4
COc1ccc(OC)c(C2CC(=O)c3c([nH]c(C(=O)OC(C)C)c3C)C2)c1 (configuration not stated) | 7 | 12 | 41* | 57
CCNc1nc(N)nc(Oc2ccc(C(=O)OC)cc2)n1 | 4 | -17 | -6 | -18
COc1ccc(C(=O)NNC(=O)CSc2nnc(COc3ccccc3OC)n2C)cc1 | x | -3 | x | x
Cc1cc(C)cc(OC(=O)CS(=O)c2ccc(C(F)(F)F)cc2[N+](=O)[O-])c1 (configuration not stated) | -1 | 28 | 18 | -21
CCc1ccc2oc(-c3cc(N)ccc3O)nc2c1 | -6 | 36 | 39* | 0
SMILES | cytoskel mod | E-sel TNF inh | VCAM1 TNFa inh | TNFa cytotox
Cc1cc(N2CCOCC2)nc(N)n1 | x | -45 | x | x
O=c1[nH]c2cccnc2n1Cc1ccccc1 | 35* | -9 | -8 | -10
Cc1ccc(C(=O)Nc2ccc(O)cc2C(=O)O)cc1 | 22 | 61* | -11 | -9
COC(=O)c1cscc1NC(C)=O | 30* | 9 | 9 | -20
NNC(=O)CCc1nc2ccccc2[nH]1 | x | -7 | x | x
Cc1ccc(NC(=O)/C(Cl)=C/c2ccccc2)cc1C | x | 5 | x | x
Cc1nnc(SCC(=O)NCc2ccco2)[nH]c1=O | -12 | x | 3 | 0
CCN(C(=O)COC(=O)c1ccc2c(=O)n3c(nc2c1)CCC3)C1CCS(=O)(=O)C1 (configuration not stated) | x | -20 | x | x
CCN(CC)c1ccc2cc(-c3nnc(-c4ccccc4)o3)c(=O)oc2c1 | 23 | -5 | -20 | -14
CCn1nnnc1-c1ccc(OC)c(S(=O)(=O)Nc2ccc(C)c(C)c2)c1 | -1 | 13 | 8 | 5
C#CC(=O)N(c1ccc(OC)cc1OC)C(C(=O)NC1CCCC1)c1cccs1 (configuration not stated) | x | 31 | x | x
O=C(CS(=O)(=O)c1ccccc1)N1CCCCCC1 | 10 | 4 | 5 | -12
Cc1ccc(/C=C/C(=O)O)cc1S(=O)(=O)NCCO | 27 | 54* | 7 | -17
O=C(Cn1nnc(-c2ccc(Cl)cc2)n1)NC1CCN(Cc2ccccc2)CC1 | 21 | 100* | -16 | -18
CCCCc1ccc(NC(=O)C(C)CC)cc1 (configuration not stated) | x | -20 | x | x
CCOC(=O)NC(=O)c1cn(CCN(C)C)c(=O)[nH]c1=O | x | -14 | x | x
Cc1[nH]n(-c2ccc([N+](=O)[O-])cc2)c(=O)c1N=Nc1nc2ccccc2s1 | 6 | 19 | 52* | -4
